Laboratory results taken from PubChem BioAssay AID1851 (National Center for Advancing Translational Sciences (NCATS), 2009).
“And” between values parts separate entries of the source, which are not always exact repeats. Equal values may be shown once. Among all 16,000 compounds or so, about 2,600 (16%) were called active. About 20% were inconclusive and are not listed. Calls follow the shape of the dose curve; as a rule, active = well fitted curve in the direction sought with a large enough effect; inconclusive = small, poorly fitted or top-dose-only effect, or effect the other way; inactive = no such curve, though single readings can be large or run the other way. Not all results are given here. More than one record can exist for a structure, and the calls need not agree.

target: Cytochrome P450 2D6 (Homo sapiens) (UniProt P10635); assay: Cytochrome panel assay with activity outcomes; conditions: recombinant CYP, pro-luciferin dealkylation, luminescence, p450-cyp2d6; series mostly up to 57.1 µM; activity, negative = inhibition: at the top concentration
Sequence (P10635 whole entry, looked up): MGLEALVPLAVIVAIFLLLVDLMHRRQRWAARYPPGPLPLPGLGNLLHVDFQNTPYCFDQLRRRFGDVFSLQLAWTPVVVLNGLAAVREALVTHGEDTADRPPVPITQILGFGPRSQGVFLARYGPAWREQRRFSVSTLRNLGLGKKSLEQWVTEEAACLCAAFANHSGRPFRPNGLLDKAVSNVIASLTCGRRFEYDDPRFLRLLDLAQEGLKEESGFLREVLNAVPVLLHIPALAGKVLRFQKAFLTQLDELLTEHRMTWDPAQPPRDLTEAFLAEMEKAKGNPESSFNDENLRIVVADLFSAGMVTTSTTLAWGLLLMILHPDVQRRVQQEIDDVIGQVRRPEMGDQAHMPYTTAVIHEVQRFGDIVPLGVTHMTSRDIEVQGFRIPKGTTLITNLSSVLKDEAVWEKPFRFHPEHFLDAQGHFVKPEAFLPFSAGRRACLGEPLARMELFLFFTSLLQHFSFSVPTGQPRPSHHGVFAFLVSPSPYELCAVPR
% is scaled to controls: 0 for no effect and ±100 for the full control effect.

Structure (SMILES)	activity, negative = inhibition	AC50
Cc1cccc(CNc2cc(-c3ccc(N(C)C)cc3)ncn2)c1	-15.8% (inactive)	–
Cc1ccc(-c2cccc(OC(=O)c3ccccc3F)c2)cc1	-11.6% (inactive)	–
Cc1cccc(CNc2nc(-c3cccnc3)nc3ccccc23)c1	–	25.1 µM (active)
CN1CCCN(C2C3CC4CC(C3)CC2C4)CC1 (stereo not given)	-16.1% (inactive)	–
Cc1c(C#N)c(=O)oc2ccc3ccccc3c12	-1.06% (inactive)	–
CCN(c1ccccc1)S(=O)(=O)c1ccc(NC(=S)NC(=O)c2cccs2)cc1	-14.7% (inactive)	–
COc1ccc(Oc2ncc3nc(-c4ccc(Cl)cc4)c(=O)n(C)c3n2)cc1	-0.462% (inactive)	–
COc1ccc(OC)c(CNC(=O)CCNC(=O)Cn2ccc3ccccc3c2=O)c1	1.01% (inactive)	–
CO[C@@H]1COC(=O)CC=C[C@@H](C)[C@@H]2C=C[C@@H](O)[C@@H](COC(=O)C/C=C\[C@H]1C)O2	20% [at 11.4 µM] (inactive)	–
CC(=C\C(=O)O)/C(=C/c1ccccc1)C(=O)O	-7.05% (inactive)	–
CC(C)COC[C@H](CN(Cc1ccccc1)c1ccccc1)N1CCCC1	–	inactive and 15.8 nM (active)
Cc1cc(C)cc(C(=O)N(NC(=O)Nc2ccc(Cl)cc2)C(C)(C)C)c1	-12.7% (inactive)	–
COC(=O)N1CCC[C@@]2(CCN(c3ccccn3)C2)C1	–	12.6 µM (active)
CCCn1nc2cc(C(=O)NCc3ccc(C)cc3)ccc2c1OC	-3.19% (inactive)	–
c1ccc2c(c1)-c1nc3ccccc3cc1[C@H]2N1CCOCC1	-4.83% [at 11.4 µM] (inactive)	–
Cc1ccc(C(=O)C(OC(=O)CCC(=O)Nc2cccc(C)c2)c2ccccc2)cc1 (stereo not given)	–	28.2 µM (active)
CC(=O)OC[C@H]1O[C@@H](ON=C(C)C)[C@H](OC(C)=O)[C@@H](OC(C)=O)[C@H]1OC(C)=O	–	3.16 µM (active)
O=C(O)CSc1nc2ccccc2[nH]1	9.25% [at 11.4 µM] (inactive)	–
COCCCNC(=O)C1CCN(S(=O)(=O)N(CC(C)C)CC(C)C)CC1	8.44% (inactive)	–
CC(C)[C@@H]1O[C@H](/C=C\c2ccccc2)OCC1(C)C	-1.61% [at 11.4 µM] (inactive)	–
COc1ccc(Oc2ncc3nc(-c4cccs4)c(=O)n(C)c3n2)cc1	-1.75% (inactive)	–
Cn1c(-c2ccc(CN3CCCCC3)o2)nc2ccccc21	-28.7% (inactive)	–
C/C(=C\c1ccc(Cl)cc1)C(C)(C)C(=O)O	6.46% [at 11.4 µM] (inactive)	–
C#CCCCO/N=C1/[C@H]2O[C@@H]2[C@@H](O)[C@H]2[C@H]1CCn1c(=O)n(Cc3cc4c(cc3Cl)OCO4)c(=O)n12	-0.473% [at 11.4 µM] (inactive)	–
CCCCNC(=O)CSc1nc2ccccc2c(=O)n1CCNC(C)=O	-0.301% (inactive)	–

Structure (SMILES)	activity, negative = inhibition	AC50
Cn1c(=O)c(CCc2ccccc2)nc2cnc(Nc3ccccc3)nc21	-1.73% (inactive)	–
COc1cccc(NC(=S)NNC(=O)C(C)n2nc(C)c([N+](=O)[O-])c2C)c1 (stereo not given)	-12.1% (inactive)	–
O=C(N/N=C/c1ccco1)c1ccc(Br)o1	13.5% (inactive)	–
CC(=O)N(CC(=O)O)c1ccccc1C(=O)O	10.9% (inactive)	–
N[C@@H](Cc1nn[nH]n1)C(=O)O	7.47% [at 11.4 µM] (inactive)	–
Cc1nc2ccccc2nc1SCC(=O)N1CCC(C)CC1	-27.1% (inactive)	–
COc1cc(NS(C)(=O)=O)ccc1Nc1c2ccccc2nc2ccccc12	-12.4% (inactive)	–
O=C(c1ccco1)N1CCN(C(=O)C2(S(=O)(=O)c3ccc(Cl)cc3)CC2)CC1	-9.48% (inactive)	–
Cc1ccc(C(=O)Oc2cc(C)n(C)c(=O)c2)cc1	-3.57% (inactive)	–
CC(=O)Nc1ccc(Cc2ccc3[nH]c(=O)cc(C)c3c2)cc1	2.4% [at 11.4 µM] (inactive)	–
C[C@@H](CN1c2ccccc2Sc2ccccc21)N(C)C	–	2 µM (active) and 316 nM (active)
COc1ccc(Nc2ncc3nc(-c4cccs4)c(=O)n(Cc4cccc(OC)c4)c3n2)cc1	4.4% (inactive)	–
CCC1CCCCN1CCn1c(=S)[nH]c2cc(OC)c(OC)cc2c1=O (stereo not given)	–	0.178 µM (active)
CCOc1ccc(NC(=S)NC(=O)/C=C/c2ccc(C)cc2)c([N+](=O)[O-])c1	18.9% (inactive)	–
CCOC(=O)CC(Nc1nc(N2CCOCC2)nc(N2CCOCC2)n1)c1ccccc1Cl (stereo not given)	-28.5% (inactive)	–
OC[C@@H]1O[C@H](O)[C@@H](Cl)[C@H](O)[C@@H]1O	5.2% (inactive)	–
COc1ccc(NC(=O)c2ccc3c(=O)n(Cc4ccco4)c(=S)[nH]c3c2)c(OC)c1	-14.5% (inactive)	–
CCOC(=O)c1cc2c(=O)n3ccccc3nc2n(CCCOC)c1=NC(C)=O	3.85% (inactive)	–
C[C@@]1(C(NC(=O)Cc2ccc(C(F)(F)F)cc2)c2ccc(-c3ccccc3)cc2)C[C@H]1C1CCCCC1 (stereo not given in full)	10.9% (inactive)	–
CCOC(=O)c1cnc(SCCc2ccccc2)nc1N	–	2 µM (active)
Cn1c(OCc2ccc3c(c2)OCO3)nc2c1c(=O)n(Cc1ccc(Cl)c(Cl)c1)c(=O)n2C	–	5.01 µM (active)
O=S(=O)(c1ccccc1)N1CCC[C@@]2(CCN(c3cccc(-c4ccccc4)c3)C2)C1	-1.58% (inactive)	–
COC(=O)[C@]1(C)CCC(c2ccc(C)cc2)=C(CC(=O)O)C1	13.4% [at 11.4 µM] (inactive)	–
O=S(=O)(c1cccc2cnccc12)N1CCNCC1	-11.8% (inactive)	–
O=C(CSc1nc2ccccc2c2ccccc12)c1ccccc1	15.3% [at 11.4 µM] (inactive)	–
